According to PubChem BioAssay (NCI):
Several values for one entry are separate records, joined by “and”; a condition that tells them apart may be missing. Equal entries are not always repeated. About 83,000 compounds went through this panel and 20% of them were active in at least one assay; those are over-represented in the sample as a whole.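 In brief: 96-well plates, 48 h treatment, single concentration, percent growth endpoint.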 Activity calls are given as the source filed them. The calls were made as follows: active = growth percent below 10; inactive = the rest.

Test system: MDA-MB-468 breast
Assay: NCI-60 one-dose screen, 48 h (100 = growth as untreated, 0 = no growth, -100 = all killed)
Conditions: 10 µM unless noted

| SMILES | growth |
| --- | --- |
| COc1ccc(-n2cnc3cc(C(=O)N4CCCCC4)ccc32)cc1 | 103% (inactive) |
| O=C(O)CNC1=C(Cl)C(=O)c2ccccc2C1=O | 109% (inactive) |
| CC(C)C(C(=O)CCN(C)C)c1ccc(Cl)cc1 (stereo not given) | 78.6% (inactive) |
| O=C(CN1CCN(c2cc(=O)n(-c3ccccc3)c3ccccc23)CC1)Nc1ccc(F)cc1 | 9.45% (active) |
| NS(=O)(=O)c1ccc(-n2cc(CN3CCNCC3)nn2)cc1 | -22.4% (active) |
| CC(=O)N(O)c1ccc(/C=C/c2ccccc2)cc1 | -63.5% (active) |
| Brc1ccc(-c2nnc3c4[nH]ccc4ncn23)cc1 | 104% (inactive) |
| ICCC(c1ccccc1)(c1ccccc1)c1ccccc1 | 22.6% (inactive) |
| COc1ccc(-c2cnc(SCC(=O)Nc3ccc(-c4nc5ccccc5s4)cc3)n2-c2ccc(OC)cc2)cc1 | -12.7% (active) |
| CCN(CC)CCCCCCCNc1c2ccc(Cl)cc2nc2ccc(OC)cc12 | -86.6% (active) |
| CN1CCN(Cc2ccc(NC(=O)c3cncc(C#Cc4c(N)ncc5c(F)cccc45)c3)cc2C(F)(F)F)CC1 | -82% (active) |
| O=C(Nc1ccc(-n2ccc3c(NC(=O)c4ccccc4)nccc32)cc1)Nc1ccc(Cl)c(Cl)c1 | -90.1% (active) |
| COC(=O)C1=COC(C)C2C[n+]3ccc4c([nH]c5ccccc54)c3CC12 (stereo not given) | 94.2% (inactive) and 85.8% (inactive) |
| O=C(O)c1cn(C2CC2)c2cc(N3CCN(S(=O)(=O)c4ccc(Cl)c(Cl)c4)CC3)c(F)cc2c1=O | -10.6% (active) |
| COc1cc(/C=C/C(=O)/C=C/c2cc3ccc(Cl)cc3n(Cc3ccccc3)c2=O)ccc1O | -42.8% (active) |
